Measurements: PubChem BioAssay (NCATS)
Records with an inconclusive call do not appear. The source made the active and inactive calls. Unless noted, calls follow the shape of the full dose curve.

Assays:
[1] = qHTS for Inhibitors of the Functional Ribonucleoprotein Complex (vRNP) of Lassa (LASV) Arenavirus: LASV Primary Screen - GLuc reporter signal (AID 1347082; calls by dose curve; tested in HEK293 reporter line; also: nearly all actives have a fitted effect of over 60% in size); conditions: LASV minigenome vRNP, Gaussia luciferase reporter; series mostly up to 57.5 µM
[2] = qHTS for Inhibitors of the Functional Ribonucleoprotein Complex (vRNP) of Lassa (LASV) Arenavirus: Viability assay - alamar blue signal for LASV Primary Screen (AID 1347083; calls by dose curve; tested in HEK293 reporter line; also: nearly all actives have a fitted effect of over 80% in size); conditions: cell viability, alamar blue fluorescence (LASV minigenome counter-screen); series mostly up to 57.5 µM
[3] = qHTS for Inhibitors of the Functional Ribonucleoprotein Complex (vRNP) of Lymphocytic Choriomeningitis Arenaviruses (LCMV): Viability assay - alamar blue signal for LCMV Primary Screen (AID 1347085; calls by dose curve; tested in HEK293 reporter line; also: nearly all actives have a fitted effect of over 80% in size); conditions: alamar blue viability counter-screen, LCMV vRNP screen cells; series mostly up to 57.5 µM
[4] = molecular target: Nucleoprotein (Lymphocytic choriomeningitis virus (strain Armstrong)) (UniProt P09992); test: qHTS for Inhibitors of the Functional Ribonucleoprotein Complex (vRNP) of Lymphocytic Choriomeningitis Arenaviruses (LCMV): LCMV Primary Screen - GLuc reporter signal (AID 1347086); conditions: LCMV minigenome vRNP cell assay, Gaussia luciferase reporter; series mostly up to 57.5 µM; also: nearly all actives have a fitted effect of over 70% in size
Sequence of Nucleoprotein (Lymphocytic choriomeningitis virus (strain Armstrong)) (P09992 whole entry, looked up): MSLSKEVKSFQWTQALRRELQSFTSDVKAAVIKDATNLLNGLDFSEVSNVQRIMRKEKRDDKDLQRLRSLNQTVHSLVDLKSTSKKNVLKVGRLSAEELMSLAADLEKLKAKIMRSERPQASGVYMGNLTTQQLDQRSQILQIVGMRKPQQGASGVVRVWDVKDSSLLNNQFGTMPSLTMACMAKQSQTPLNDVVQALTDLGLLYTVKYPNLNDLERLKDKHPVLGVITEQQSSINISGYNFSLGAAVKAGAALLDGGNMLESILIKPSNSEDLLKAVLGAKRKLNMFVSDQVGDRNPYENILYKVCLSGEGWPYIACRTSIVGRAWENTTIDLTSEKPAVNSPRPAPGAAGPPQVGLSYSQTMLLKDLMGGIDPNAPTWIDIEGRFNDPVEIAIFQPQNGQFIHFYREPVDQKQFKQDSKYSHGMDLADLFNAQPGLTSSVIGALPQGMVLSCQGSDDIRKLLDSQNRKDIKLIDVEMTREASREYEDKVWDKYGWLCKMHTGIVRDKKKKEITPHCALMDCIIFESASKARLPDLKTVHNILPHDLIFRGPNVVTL
% is scaled to controls: 0 for no effect and ±100 for the full control effect; potency is read from the fitted curve at half-maximal effect.

CCCCCCCCO[C@@H]1O[C@H](CO)[C@@H](O)[C@H](O)[C@H]1O
inactive: Potency [1] | Potency [2] | Potency [3] | Potency [4]

C=C(CC1CC(O)[C@]2(C)OC3CC4OC5C[C@]6(C)O[C@]7(C)CCC8OC9C[C@]%10(C)OC%11C(C)=CC(=O)OC%11CC%10OC9C[C@@H](C)C8OC7CC6O[C@]5(C)C/C=C\C4OC3CC2O1)C(=O)O (stereo not given in full)
inactive: Potency [1] | Potency [2] | Potency [3] | Potency [4]

COc1cc(OC)cc(-c2ccc3ncc4ccc(=O)n(-c5ccc(N6CCNCC6)c(C(F)(F)F)c5)c4c3c2)c1
active: Potency [1] 10.9 µM | Potency [2] 6.85 µM | Potency [3] 1.93 µM | Potency [4] 3.06 µM

C=C1CCC(OC(C)=O)C2(C)CCC3C(C)C(=O)OC3C12O (stereo not given)
inactive: Potency [1] | Potency [2] | Potency [3] | Potency [4]

C=C(C)[C@@H]1CCC2(C(=O)O)CC[C@]3(C)[C@H](CC[C@@H]4[C@@]5(C)CCC(=O)C(C)(C)[C@@H]5CC[C@]43C)[C@@H]12 (stereo not given in full)
inactive: Potency [1] | Potency [2] | Potency [3] | Potency [4]

CC1(C)CCc2c([nH]c3ccccc3c2=O)O1
inactive: Potency [1] | Potency [2] | Potency [3] | Potency [4]

CC1=CCC[C@H]2[C@H](C1)C(=O)C[C@@H](C)[C@]2(C)CC/C(=C/CO)CO
inactive: Potency [1] | Potency [2] | Potency [3] | Potency [4]

COc1cc(CCc2ccccc2)c(C(=O)O)c(O)c1C/C=C(/C)CCC=C(C)C
inactive: Potency [1] | Potency [2] | Potency [3] | Potency [4]

COC(=O)C1=CO[C@@H](C)[C@@H]2CN3CC[C@@]4(C(=O)Nc5ccccc54)[C@@H]3C[C@H]12
inactive: Potency [1] | Potency [2] | Potency [3] | Potency [4]

CC1(C)O[C@@H]2C[C@@H]3[C@H]4C[C@@H](F)C5=CC(=O)C=C[C@]5(C)[C@@]4(F)[C@@H](O)C[C@]3(C)[C@]2(C(=O)CO)O1
inactive: Potency [1] | Potency [2] | Potency [3] | Potency [4]

C[C@@H](O)CCC[C@H](O)/C=C/[C@H]1[C@H](O)CC(=O)[C@@H]1C/C=C\CCCC(=O)O
inactive: activity change, negative = inhibition [1] -72.5% [at 5.82 µM] | activity change, negative = reduced viability [2] -134% [at 5.82 µM] | activity change, negative = lower viability [3] -144% [at 5.82 µM] | activity change, negative = inhibition [4] -73.7% [at 5.82 µM]

O=C(CCCO)CCCCCCCCC[C@H]1N[C@H](CO)[C@@H](O)[C@@H]1O
inactive: Potency [1] | Potency [2] | Potency [3] | Potency [4]

O=C(O)c1cccc(Br)c1
inactive: Potency [1] | Potency [2] | Potency [3] | Potency [4]

OCC(O)C(O)C(O)CO (stereo not given)
inactive: Potency [1] | Potency [2] | Potency [3] | Potency [4]

COc1ccc(C2Sc3ccccc3N(CCN(C)C)C(=O)C2OC(C)=O)cc1 (stereo not given)
inactive: Potency [1] | Potency [2] | Potency [3] | Potency [4]

CC1=CC2OC3CC4OC(=O)C=CC=CC(=O)OCCC(C)C(O)C(=O)OCC2(CC1)C4(C)C31CO1 (stereo not given)
inactive: Potency [1] | Potency [2] | Potency [3] | Potency [4]

Nc1nc(=O)n([C@H]2CSC(CO)O2)cc1F (stereo not given in full)
inactive: Potency [1] | Potency [2] | Potency [3] | Potency [4]

CC(=O)O[C@H]1C[C@@H]2CC[C@H]3[C@H]4C[C@H]([N+]5(C)CCCCC5)[C@@H](OC(C)=O)[C@@]4(C)CC[C@@H]3[C@@]2(C)C[C@H]1N1CCCCC1
inactive: Potency [1] | Potency [2] | Potency [3] | Potency [4]

CO[C@H]1C[C@H](O[C@H]2[C@H](C)O[C@@H](O[C@@H]3/C(C)=C/C[C@@H]4C[C@@H](C[C@]5(C=C[C@H](C)[C@@H](C6CCCCC6)O5)O4)OC(=O)[C@@H]4C=C(C)[C@@H](O)[C@H]5OC/C(=C\C=C\[C@@H]3C)[C@]54O)C[C@@H]2OC)O[C@@H](C)[C@@H]1O
inactive: Potency [1] | Potency [2] | Potency [3] | Potency [4]

CC(=O)OC(C)c1ccccc1 (stereo not given)
inactive: Potency [1] | Potency [2] | Potency [3] | Potency [4]

OC(CC(O)c1ccccc1)c1ccccc1 (stereo not given)
inactive: Potency [1] | Potency [2] | Potency [3] | Potency [4]

COc1cc2c(c(OC)c1OC)-c1c(cc3c(c1OC)OCO3)CC(C)C(C)(O)C2OC(=O)c1ccccc1 (stereo not given)
inactive: Potency [1] | Potency [2] | Potency [3] | Potency [4]

Cc1cc2c(c(C)c1CCO)C(=O)[C@H](C)C2
inactive: Potency [1] | Potency [2] | Potency [3] | Potency [4]

COc1cc(C)ccc1C(C)C
inactive: Potency [1] | Potency [2] | Potency [3] | Potency [4]

CC12CCC(=O)C=C1CCC1C2C(O)CC2(C)C(O)CCC12 (stereo not given)
inactive: Potency [1] | Potency [2] | Potency [3] | Potency [4]

COc1ccc2[nH]c3c(c2c1)CCn1c-3nc2ccccc2c1=O
inactive: Potency [1] | Potency [2] | Potency [3] | Potency [4]

c1ccc2cnccc2c1
inactive: Potency [1] | Potency [2] | Potency [3] | Potency [4]

OC(c1cc(C(F)(F)F)nc2c(C(F)(F)F)cccc12)C1CCCCN1 (stereo not given)
inactive: Potency [1] | Potency [2] | Potency [3] | Potency [4]

Cc1cc(=O)c2c(O)c(O)ccc2o1
inactive: Potency [1] | Potency [2] | Potency [3] | Potency [4]

O=c1ccc2cc3ccoc3cc2o1
inactive: Potency [1] | Potency [2] | Potency [3] | Potency [4]

C[N+]1([O-])[C@@H]2Cc3cc4c(cc3[C@@H]1Cc1cc3c(cc12)OCO3)OCO4 (stereo not given in full)
inactive: Potency [1] | Potency [2] | Potency [3] | Potency [4]

CC(C)C(=O)OCCc1ccccc1
inactive: Potency [1] | Potency [2] | Potency [3] | Potency [4]

CC(C)CC(=O)[C@@H](O)Cc1ccc(O)cc1
inactive: Potency [1] | Potency [2] | Potency [3] | Potency [4]

CCC(=O)O[C@]1(C(=O)CO)CC[C@H]2[C@@H]3CCC4=CC(=O)CC[C@]4(C)[C@@H]3CC[C@@]21C
inactive: Potency [1] | Potency [2] | Potency [3] | Potency [4]

COc1ccc(CCC(=O)O)cc1
inactive: Potency [1] | Potency [2] | Potency [3] | Potency [4]

CCCCC/C=C\C/C=C\C/C=C\CCCCCCC(=O)O[C@H](COCCCCCCCCCCCCCCCC)COP(=O)([O-])OCC[N+](C)(C)C
inactive: activity change, negative = inhibition [1] -13.6% [at 5.82 µM] | activity change, negative = reduced viability [2] 4.54% [at 5.82 µM] | activity change, negative = lower viability [3] 13.1% [at 5.82 µM] | activity change, negative = inhibition [4] 9.5% [at 5.82 µM]

Cc1ccc(C(C)(O)c2nc3ccccc3s2)c(C)c1 (stereo not given)
inactive: Potency [1] | Potency [2] | Potency [3] | Potency [4]

C[C@H]1C[C@@H]2[C@@H]([C@@H](O)C[C@@]3(C)[C@H]2CC[C@]3(O)C(=O)CO)[C@@]2(C)C=CC(=O)C=C12
inactive: Potency [1] | Potency [2] | Potency [3] | Potency [4]

COc1cc2c(cc1OC)[C@@H]1Cc3cc4c(cc3[C@H](C2)N1C)OCO4
inactive: Potency [1] | Potency [2] | Potency [3] | Potency [4]

O=C[C@H](O)[C@@H](O)[C@H](O[C@H]1O[C@H](CO)[C@@H](O[C@H]2O[C@H](CO)[C@@H](O)[C@H](O)[C@H]2O)[C@H](O)[C@H]1O)[C@H](O)CO
inactive: Potency [1] | Potency [2] | Potency [3] | Potency [4]

O=P(O)(O)OC[C@H]1O[C@](O)(COP(=O)(O)O)[C@@H](O)[C@@H]1O
inactive: Potency [1] | Potency [2] | Potency [3] | Potency [4]

CC1=CC2OC3CC4OC(=O)C=CC=CC(C(C)O)OCC(O)C5(C)OC5C(=O)OCC2(CC1O)C4(C)C31CO1 (stereo not given)
inactive: Potency [1] | Potency [2] | Potency [3] | Potency [4]

O=c1cc(-c2ccc(O)cc2)oc2c([C@@H]3O[C@H](CO)[C@@H](O)[C@H](O)[C@H]3O)c(O)c([C@@H]3O[C@H](CO)[C@@H](O)[C@H](O)[C@H]3O)c(O)c12
inactive: Potency [1] | Potency [2] | Potency [3] | Potency [4]

C[C@@H]1NC(=O)N[C@@H]1CCCCCC(=O)O
inactive: Potency [1] | Potency [2] | Potency [3] | Potency [4]

C[C@]12CCC3C(CC[C@H]4C[C@@H](O)CC[C@]34C)C1C[C@@H](O)C2=O (stereo not given in full)
inactive: Potency [1] | Potency [2] | Potency [3] | Potency [4]

CC(=O)Oc1ccc2c(C)cc(=O)oc2c1
inactive: Potency [1] | Potency [2] | Potency [3] | Potency [4]

CCC(C)(C)O
inactive: Potency [1] | Potency [2] | Potency [3] | Potency [4]

CC(C)CNC(=O)/C=C/C=C/c1ccc2c(c1)OCO2
inactive: Potency [1] | Potency [2] | Potency [3] | Potency [4]

CC(C)=CCC/C(C)=C/Cc1c(O)ccc(C(=O)/C=C/c2ccc(O)cc2)c1O
inactive: Potency [1] | Potency [2] | Potency [3] | Potency [4]

NC(=O)c1ncn([C@@H]2O[C@H](CO)[C@@H](O)[C@@H]2O)c1O
inactive: Potency [1] | Potency [2] | Potency [3] | Potency [4]

C[C@@H](C[C@@H](O)[C@H](O)C(C)(C)O)[C@@H]1CC[C@]2(C)C3=CC[C@H]4C(C)(C)C(=O)CC[C@]4(C)[C@H]3CC[C@@]12C
inactive: Potency [1] | Potency [2] | Potency [3] | Potency [4]

NC(=O)[C@H]1CCCN1C(=O)[C@H](Cc1cnc[nH]1)NC(=O)[C@@H]1CCC(=O)N1
inactive: activity change, negative = inhibition [1] 10.2% [at 5.82 µM] | activity change, negative = reduced viability [2] 6.52% [at 5.82 µM] | activity change, negative = lower viability [3] -0.247% [at 5.82 µM] | activity change, negative = inhibition [4] -2.24% [at 5.82 µM]

C/C=C(/C)C(=O)OC(C)(C)[C@@H]1Cc2c(ccc3ccc(=O)oc23)O1
inactive: Potency [1] | Potency [2] | Potency [3] | Potency [4]

COc1ccc(C(C)=O)cc1
inactive: Potency [1] | Potency [2] | Potency [3] | Potency [4]

CCC[C@H]1C[C@H](C(=O)N[C@@H]([C@@H]2O[C@@H](SC)[C@@H](O)[C@@H](O)[C@@H]2O)[C@H](C)Cl)N(C)C1
inactive: Potency [1] | Potency [2] | Potency [3] | Potency [4]

O[C@@H]1CCN2Cc3ccccc3N=C12
inactive: Potency [1] | Potency [2] | Potency [3] | Potency [4]

COc1ccc(C2OCC3(O)C(c4ccc(OC)c(OC)c4)OCC23)cc1OC (stereo not given)
inactive: Potency [1] | Potency [2] | Potency [3] | Potency [4]

CC1CC2CCCC(O)=C2C(=O)O1 (stereo not given)
inactive: Potency [1] | Potency [2] | Potency [3] | Potency [4]

CCCC(C)C(O)CC (stereo not given)
inactive: Potency [1] | Potency [2] | Potency [3] | Potency [4]

C[N+](C)(C)C[C@H](O)CC(=O)[O-]
inactive: Potency [1] | Potency [2] | Potency [3] | Potency [4]
